Compound activity (PubChem BioAssay)
In the library only some 2.9% were active in any assay of this set; here they are far more common.
D3 ag: qHTS of D3 Dopamine Receptor Agonist: qHTS | D(3) dopamine receptor (Homo sapiens), P35462 | D3R DiscoveRx beta-arrestin cells, luminescence, 90 min | max activation, % | 0.58% of 410,000 active | AID 652048, 2013; in the data active = max activation above about 30%
Target sequence (P35462 whole entry, looked up): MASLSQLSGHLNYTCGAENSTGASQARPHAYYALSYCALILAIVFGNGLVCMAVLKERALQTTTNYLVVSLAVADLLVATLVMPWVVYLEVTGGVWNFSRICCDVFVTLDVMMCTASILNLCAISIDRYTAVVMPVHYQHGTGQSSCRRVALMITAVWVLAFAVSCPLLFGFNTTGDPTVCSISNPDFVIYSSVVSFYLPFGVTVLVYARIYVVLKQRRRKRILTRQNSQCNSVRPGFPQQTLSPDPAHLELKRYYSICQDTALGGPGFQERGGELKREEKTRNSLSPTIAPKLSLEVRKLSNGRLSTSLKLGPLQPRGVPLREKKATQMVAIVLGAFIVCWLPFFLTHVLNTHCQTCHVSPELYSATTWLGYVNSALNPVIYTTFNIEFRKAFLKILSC
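Cells at 1500/well, incubated overnight, then treated with pinned compounds (dopamine as control) for 90 min at 37 degrees C. DiscoveRx reagent added for 30 - 60 minutes at room temperature; luminescence read.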
B2AR arrestin: qHTS assay of beta-arrestin-biased ligands of beta2-adrenergic receptor; Beta-2 adrenergic receptor (Homo sapiens), P07550; beta-arrestin recruitment to beta2AR, cell-based reporter; Potency, µM (series often up to 46.1 µM), most hits filed as activators; 0.02% of 330,000 active; AID 492947, 2010; note: nearly all actives have a fitted effect of over 65% in size
mIDH1 inhibitor: qHTS for Inhibitors of mutant isocitrate dehydrogenase 1 (IDH1): qHTS. IDH1-R132H enzyme, NADPH consumption, diaphorase/resazurin fluorescence. Potency, µM (titrated, usually from 76.6 µM), usual class: inhibitors. 0.093% of 390,000 active; note: nearly all actives have a fitted effect of over 65% in size
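IDH1-R132H (0.5 ug/mL) preincubated 30 min with compound, then NADPH (0.016 mM) and alpha-KG (2 mM) added; 80 min at RT, pH 7.5. Remaining NADPH coupled via diaphorase/resazurin to fluorescence (540/590 nm); concentration-response curves normalized to no-enzyme control.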
a7 integrin act: qHTS for Activators of Integrin-Mediated Alleviation for Muscular Dystrophy. alpha7betagal myoblasts, beta-gal FDG fluorescence, 48 h. Potency, µM (series often up to 38.3 µM), usual class: activators. 0.064% of 350,000 active. AID 624291, 2012; note: nearly all actives have a fitted effect of over 60% in size
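alpha7betagal+/- myoblasts (passage 13, 250/well) treated 48 h at 37C with compounds at 1:260 dilution of DMSO stock. Lysed, then beta-galactosidase activity read as FDG fluorescence (ex 480/em 540) after 30 min, with pre-read for autofluorescence.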
DRD3 antagonist: qHTS of D3 Dopamine Receptor Antagonist: qHTS | D(3) dopamine receptor (Homo sapiens), P35462 | D3R cells, DiscoveRx beta-arrestin luminescence, antagonist mode; active compounds read low | max response, negative = inhibition, % | 2.5% of 360,000 active | AID 652054, 2013; in the data active = max response below about -50%; inconclusive = no clear call, values can overlap the other calls
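Cells plated overnight at 1500 cells/well, then exposed to library compounds with dopamine controls for 90 minutes at 37 degrees C. DiscoveRx reagent added for 30–60 minutes at room temperature; luminescence read, quantitative HTS format.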
Numbers stand for hits. Unless noted, calls come from the whole dose curve; as a rule, active = well fitted curve in the direction sought with a large enough effect; inconclusive = small, poorly fitted or top-dose-only effect, or another doubt; inactive = no such curve, though single readings can be large; an effect the other way counts as inactive or inconclusive.

`c1cc2c(cc1Cn1cnnn1)OCO2` gave D3 ag inactive, B2AR arrestin inactive, mIDH1 inhibitor inactive, a7 integrin act inactive and DRD3 antagonist -57.3.
`O=C1NC[C@@H](c2ccccc2)OC(=O)[C@H](Cc2ccc(F)cc2)C/C=C\C[C@@H]1CC(=O)N(CCO)Cc1ccccc1` gave D3 ag inactive, B2AR arrestin inactive, mIDH1 inhibitor inactive, a7 integrin act inactive and DRD3 antagonist -67.5.
`Cc1ccccc1-c1cc(C(=O)Nc2sc(C(=O)OC(C)C)c(C)c2C#N)c2ccccc2n1` gave D3 ag inactive, B2AR arrestin inactive, mIDH1 inhibitor inactive, a7 integrin act inactive and DRD3 antagonist -68.4.
`CN(C)CCC1Sc2ccccc2Oc2ccccc21` (configuration not stated) gave D3 ag inactive, B2AR arrestin inactive, mIDH1 inhibitor inactive, a7 integrin act inactive and DRD3 antagonist -64.3.
Cc1c(Cl)cccc1NC(=O)Cn1c(=O)n(Cc2ccco2)c(=O)c2oc3ccccc3c21 was read as D3 ag inactive and mIDH1 inhibitor inactive.
Screening O=C(CN1C(=O)COc2ccc(S(=O)(=O)N3CCCCCC3)cc21)N1CCN(c2ccc(F)cc2)CC1 returned D3 ag inactive and mIDH1 inhibitor inactive.
`Cc1cccc(N2CCN(Cc3nc(-c4ccc(F)cc4F)oc3C)CC2)n1` gave D3 ag inactive, B2AR arrestin inactive, mIDH1 inhibitor inactive, a7 integrin act inactive and DRD3 antagonist -86.
For CCCN1CCc2c(sc(NC(=S)NC(=O)c3ccccc3)c2C#N)C1 the results were D3 ag 37.8, B2AR arrestin inactive, mIDH1 inhibitor inactive, a7 integrin act inactive and DRD3 antagonist inactive.
O=C(c1ccc(=O)oc1)N1CCCc2ccccc21 was read as D3 ag inactive, B2AR arrestin inactive, mIDH1 inhibitor inactive, a7 integrin act inactive and DRD3 antagonist -63.
Cc1sc(NC(=O)c2ccco2)nc1-c1ccc2c(c1)CC(C)N2C(=O)C1CC1 (configuration not stated) was read as D3 ag 42.0, B2AR arrestin inactive, mIDH1 inhibitor inactive, a7 integrin act inactive and DRD3 antagonist inactive.
For Cc1ccc2nc(-c3ccccc3F)c(Nc3ccc(Cl)cc3)n2c1 the results were D3 ag inactive and mIDH1 inhibitor inactive.
Screening CC(C)c1nc2c(s1)CCc1onc(-c3ccc(Cl)cc3)c1-2 returned D3 ag 32, B2AR arrestin inactive, mIDH1 inhibitor inactive, a7 integrin act inactive and DRD3 antagonist inactive.
For C#CCOCCOCCOCCNc1nc(N2CCN(C(=O)Cn3cc(CCCN=C(N)N)nn3)CC2)nc(N2CCN(C(=O)[C@H]([C@@H](C)CC)n3cc(CCCCN)nn3)CC2)n1 the results were D3 ag inactive, B2AR arrestin inactive, mIDH1 inhibitor inactive, a7 integrin act inactive and DRD3 antagonist inactive.
`COc1ccc(CCNc2nc(C)nc3c2nnn3Cc2ccccc2)cc1` gave D3 ag inactive, B2AR arrestin inactive, mIDH1 inhibitor inactive, a7 integrin act inactive and DRD3 antagonist inactive.
Screening COC(=O)c1cc(CN2CCN(c3ccccc3C)CC2)ccc1O returned D3 ag inactive, B2AR arrestin inactive, mIDH1 inhibitor inactive, a7 integrin act inactive and DRD3 antagonist -80.
For O=C1CC(Sc2nnnn2-c2ccccc2)C(=O)N1c1cccc(Cl)c1 (configuration not stated) the results were D3 ag inactive, B2AR arrestin inactive, mIDH1 inhibitor inactive, a7 integrin act inactive and DRD3 antagonist inactive.
For Cc1ccc(Cl)cc1NC(=O)C1CCN(c2nc3ccccc3n3cccc23)CC1 the results were D3 ag inactive and mIDH1 inhibitor inactive.
For Cc1ccc(CN2CC(N3CCN(CCO)CC3)CS2(=O)=O)cc1 (configuration not stated) the results were D3 ag inactive and DRD3 antagonist -61.
For CC(CN1C(C)CCCC1C)OC(=O)c1ccccc1F (configuration not stated) the results were D3 ag inactive, B2AR arrestin inactive, mIDH1 inhibitor inactive, a7 integrin act inactive and DRD3 antagonist inactive.
Screening COc1ccc(Sc2nnc(Cc3ccccc3)c3ccccc23)cc1 returned D3 ag inactive, B2AR arrestin inactive, mIDH1 inhibitor inactive, a7 integrin act inactive and DRD3 antagonist inconclusive.
For CCc1ccccc1NC(=O)Cn1nnc(C(=O)NCc2ccco2)c1N the results were D3 ag inactive and mIDH1 inhibitor inactive.
COc1cc([C@@H]2c3cc4c(cc3C(O[C@@H]3O[C@@H]5COC(c6cccs6)O[C@H]5[C@H](O)[C@H]3O)C3COC(=O)[C@@H]32)OCO4)cc(OC)c1O (some centres not stated) was read as D3 ag inactive.
O=C(CSc1nc2ccsc2c(=O)n1Cc1ccccc1F)NCc1ccccc1Cl was read as D3 ag inactive and mIDH1 inhibitor inactive.
`CN1CCN(C(=S)NCCc2ccccc2)CC1` gave D3 ag inactive, B2AR arrestin inactive, mIDH1 inhibitor inactive, a7 integrin act inactive and DRD3 antagonist -87.1.
For OCc1ccccc1OCCCN1CCC(Cc2ccccc2)CC1 the results were D3 ag inactive, B2AR arrestin inactive, mIDH1 inhibitor inactive, a7 integrin act inactive and DRD3 antagonist -66.
For C/C(=N\NC(=O)CN1CCN(S(=O)(=O)c2ccc(C)cc2)CC1)c1cccnc1 the results were D3 ag inactive, B2AR arrestin inactive, mIDH1 inhibitor inactive, a7 integrin act inactive and DRD3 antagonist -51.6.
Screening CCCOc1cccn2c(N(C)C(=O)c3ccccc3F)c(CC)nc12 returned D3 ag inactive and DRD3 antagonist -72.
O=C1c2cccc3c(N4CCCCC4)ccc(c23)C(=O)N1c1ccccn1 was read as D3 ag inactive, B2AR arrestin inactive, mIDH1 inhibitor inactive, a7 integrin act inactive and DRD3 antagonist inactive.
For CCCCCCCCCn1c2c(c(=N)c3c1CCC3)CCC2 the results were D3 ag inactive, B2AR arrestin inactive, mIDH1 inhibitor inactive, a7 integrin act inactive and DRD3 antagonist -56.
For CCOC(=O)N1CCc2c(sc3ncn(C)c(=O)c23)C1 the results were D3 ag inactive, B2AR arrestin inactive, mIDH1 inhibitor inactive, a7 integrin act inactive and DRD3 antagonist inactive.
COc1ccc(CC2S/C(=N/N=C/c3ccccc3O)NC2=O)cc1 (configuration not stated) was read as D3 ag inactive, B2AR arrestin inactive, mIDH1 inhibitor inactive, a7 integrin act inactive and DRD3 antagonist inactive.
For NS(=O)(=O)c1ccc(N=Nc2ccc(=O)[nH]c2O)cc1 the results were D3 ag inactive, B2AR arrestin inactive, mIDH1 inhibitor inactive, a7 integrin act inactive and DRD3 antagonist -102.
